# Test results reported in ChEMBL document CHEMBL1961873, “Compounds: GSK PKIS; Assays: Nanosyn kinase panel” (2012).
# Key:
# [1] = biological target: T1, Serine/threonine-protein kinase D2 (Homo sapiens) (UniProt Q9BZL6); conditions: at 1 µM;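 also: mean value of PRKD2 inhibition, from the GSK PKIS screening panel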
# T1 sequence (whole entry): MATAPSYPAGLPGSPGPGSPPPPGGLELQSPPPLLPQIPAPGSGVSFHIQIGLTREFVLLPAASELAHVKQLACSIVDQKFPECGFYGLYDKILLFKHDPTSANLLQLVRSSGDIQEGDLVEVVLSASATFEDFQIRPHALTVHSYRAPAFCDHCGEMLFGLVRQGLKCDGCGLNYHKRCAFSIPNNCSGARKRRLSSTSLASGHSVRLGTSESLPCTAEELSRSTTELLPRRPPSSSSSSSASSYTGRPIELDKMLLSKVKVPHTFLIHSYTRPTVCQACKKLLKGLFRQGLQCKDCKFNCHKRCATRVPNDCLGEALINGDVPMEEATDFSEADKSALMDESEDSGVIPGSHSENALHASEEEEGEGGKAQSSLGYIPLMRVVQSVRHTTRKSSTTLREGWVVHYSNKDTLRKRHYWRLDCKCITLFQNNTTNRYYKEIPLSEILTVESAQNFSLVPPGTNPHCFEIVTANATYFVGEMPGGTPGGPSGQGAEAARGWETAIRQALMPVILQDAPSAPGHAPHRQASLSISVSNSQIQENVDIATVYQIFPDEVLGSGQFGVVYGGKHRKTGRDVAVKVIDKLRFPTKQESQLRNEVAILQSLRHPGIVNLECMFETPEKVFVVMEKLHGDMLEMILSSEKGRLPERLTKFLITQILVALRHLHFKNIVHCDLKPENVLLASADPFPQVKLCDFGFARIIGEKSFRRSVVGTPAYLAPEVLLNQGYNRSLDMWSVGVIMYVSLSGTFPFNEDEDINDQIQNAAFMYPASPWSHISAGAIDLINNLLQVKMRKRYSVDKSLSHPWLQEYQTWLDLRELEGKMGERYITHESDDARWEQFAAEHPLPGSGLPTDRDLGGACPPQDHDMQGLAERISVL
# [2] = biological target: T2, Serine/threonine-protein kinase D3 (Homo sapiens) (UniProt O94806); conditions: at 0.1 µM
# T2 sequence (whole entry): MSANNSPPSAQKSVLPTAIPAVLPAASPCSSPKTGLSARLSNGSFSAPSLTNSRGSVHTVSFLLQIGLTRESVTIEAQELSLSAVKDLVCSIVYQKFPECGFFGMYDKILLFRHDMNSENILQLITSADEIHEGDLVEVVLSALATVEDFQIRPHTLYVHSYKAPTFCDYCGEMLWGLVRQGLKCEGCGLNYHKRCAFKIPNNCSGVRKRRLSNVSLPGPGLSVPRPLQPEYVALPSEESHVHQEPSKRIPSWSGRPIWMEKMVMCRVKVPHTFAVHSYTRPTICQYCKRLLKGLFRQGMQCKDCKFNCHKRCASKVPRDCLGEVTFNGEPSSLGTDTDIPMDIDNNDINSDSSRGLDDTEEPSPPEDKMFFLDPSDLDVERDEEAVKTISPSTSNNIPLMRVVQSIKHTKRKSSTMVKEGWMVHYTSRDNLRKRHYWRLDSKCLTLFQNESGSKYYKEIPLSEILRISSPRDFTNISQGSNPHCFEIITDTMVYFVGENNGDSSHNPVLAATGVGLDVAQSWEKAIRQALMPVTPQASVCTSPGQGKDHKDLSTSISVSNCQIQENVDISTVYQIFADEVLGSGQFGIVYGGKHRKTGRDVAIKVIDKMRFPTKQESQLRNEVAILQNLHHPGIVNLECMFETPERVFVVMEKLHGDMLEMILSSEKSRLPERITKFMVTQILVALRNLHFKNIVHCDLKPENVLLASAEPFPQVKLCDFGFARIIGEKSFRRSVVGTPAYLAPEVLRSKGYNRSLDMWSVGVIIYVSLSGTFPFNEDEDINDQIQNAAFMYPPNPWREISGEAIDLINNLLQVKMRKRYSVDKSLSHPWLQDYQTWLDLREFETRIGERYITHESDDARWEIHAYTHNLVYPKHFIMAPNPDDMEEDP
# [3] = biological target: T2, Serine/threonine-protein kinase D3 (Homo sapiens); conditions: at 1 µM
# [4] = biological target: T3, cGMP-dependent protein kinase 1 (Homo sapiens) (UniProt Q13976); conditions: at 0.1 µM
# T3 sequence (whole entry): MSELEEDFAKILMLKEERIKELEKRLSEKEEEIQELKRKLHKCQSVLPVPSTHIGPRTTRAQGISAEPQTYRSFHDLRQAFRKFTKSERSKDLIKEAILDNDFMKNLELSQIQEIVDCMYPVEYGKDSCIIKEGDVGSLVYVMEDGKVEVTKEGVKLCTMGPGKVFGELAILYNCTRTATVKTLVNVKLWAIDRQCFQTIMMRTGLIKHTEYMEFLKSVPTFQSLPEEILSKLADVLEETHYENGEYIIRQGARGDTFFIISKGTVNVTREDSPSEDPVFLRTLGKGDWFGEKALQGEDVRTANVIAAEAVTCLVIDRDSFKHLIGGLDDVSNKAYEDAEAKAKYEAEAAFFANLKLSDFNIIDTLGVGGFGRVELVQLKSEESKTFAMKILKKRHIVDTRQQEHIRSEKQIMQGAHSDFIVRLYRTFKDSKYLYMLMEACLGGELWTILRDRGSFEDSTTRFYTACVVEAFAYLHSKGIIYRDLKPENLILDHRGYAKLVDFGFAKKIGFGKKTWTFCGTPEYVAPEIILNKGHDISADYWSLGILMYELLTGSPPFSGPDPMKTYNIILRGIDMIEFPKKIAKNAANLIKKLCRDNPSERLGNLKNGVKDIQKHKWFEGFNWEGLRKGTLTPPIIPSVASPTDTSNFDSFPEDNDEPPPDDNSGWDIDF
# [5] = biological target: T3, cGMP-dependent protein kinase 1 (Homo sapiens); conditions: at 1 µM
# [6] = biological target: T4, cGMP-dependent protein kinase 2 (Homo sapiens) (UniProt Q13237); conditions: at 0.1 µM
# T4 sequence (whole entry): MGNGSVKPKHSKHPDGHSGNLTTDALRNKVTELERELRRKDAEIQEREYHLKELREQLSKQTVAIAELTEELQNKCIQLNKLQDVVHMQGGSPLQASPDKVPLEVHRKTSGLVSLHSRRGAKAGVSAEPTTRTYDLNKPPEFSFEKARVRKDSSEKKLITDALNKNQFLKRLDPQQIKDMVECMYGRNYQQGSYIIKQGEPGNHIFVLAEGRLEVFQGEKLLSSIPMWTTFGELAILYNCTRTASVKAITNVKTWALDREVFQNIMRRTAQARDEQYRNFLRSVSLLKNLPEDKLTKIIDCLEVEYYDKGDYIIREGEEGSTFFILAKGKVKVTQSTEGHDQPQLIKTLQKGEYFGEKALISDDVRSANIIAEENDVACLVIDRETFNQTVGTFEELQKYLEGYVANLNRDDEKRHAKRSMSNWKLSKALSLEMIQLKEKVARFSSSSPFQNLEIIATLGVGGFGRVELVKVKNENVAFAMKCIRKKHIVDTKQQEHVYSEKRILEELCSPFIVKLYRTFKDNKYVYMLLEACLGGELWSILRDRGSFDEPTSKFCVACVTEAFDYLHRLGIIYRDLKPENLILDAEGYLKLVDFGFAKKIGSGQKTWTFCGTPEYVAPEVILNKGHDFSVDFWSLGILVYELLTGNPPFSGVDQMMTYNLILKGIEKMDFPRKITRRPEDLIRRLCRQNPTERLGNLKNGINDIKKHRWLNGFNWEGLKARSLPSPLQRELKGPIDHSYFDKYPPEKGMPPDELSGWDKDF
# [7] = biological target: T4, cGMP-dependent protein kinase 2 (Homo sapiens); conditions: at 1 µM
# [8] = biological target: T5, cAMP-dependent protein kinase catalytic subunit PRKX (Homo sapiens) (UniProt P51817); conditions: at 0.1 µM
# T5 sequence (whole entry): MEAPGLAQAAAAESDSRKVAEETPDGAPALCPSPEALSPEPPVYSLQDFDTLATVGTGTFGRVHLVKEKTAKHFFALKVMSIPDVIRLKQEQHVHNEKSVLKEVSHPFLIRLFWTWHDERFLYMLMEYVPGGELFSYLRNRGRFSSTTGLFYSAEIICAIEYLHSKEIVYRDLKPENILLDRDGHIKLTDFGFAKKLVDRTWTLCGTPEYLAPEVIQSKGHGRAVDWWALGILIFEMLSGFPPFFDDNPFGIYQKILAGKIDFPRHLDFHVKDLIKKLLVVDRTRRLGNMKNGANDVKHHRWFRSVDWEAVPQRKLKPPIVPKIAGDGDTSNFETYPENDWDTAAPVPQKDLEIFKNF
# [9] = biological target: T5, cAMP-dependent protein kinase catalytic subunit PRKX (Homo sapiens); conditions: at 1 µM
# [10] = biological target: Rho-associated protein kinase 1 (Homo sapiens) (UniProt Q13464); conditions: at 0.1 µM;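 also: values are mean percent inhibition of ROCK1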
# Sequence of Rho-associated protein kinase 1 (Homo sapiens) (Q13464 2-1354 limits assumed): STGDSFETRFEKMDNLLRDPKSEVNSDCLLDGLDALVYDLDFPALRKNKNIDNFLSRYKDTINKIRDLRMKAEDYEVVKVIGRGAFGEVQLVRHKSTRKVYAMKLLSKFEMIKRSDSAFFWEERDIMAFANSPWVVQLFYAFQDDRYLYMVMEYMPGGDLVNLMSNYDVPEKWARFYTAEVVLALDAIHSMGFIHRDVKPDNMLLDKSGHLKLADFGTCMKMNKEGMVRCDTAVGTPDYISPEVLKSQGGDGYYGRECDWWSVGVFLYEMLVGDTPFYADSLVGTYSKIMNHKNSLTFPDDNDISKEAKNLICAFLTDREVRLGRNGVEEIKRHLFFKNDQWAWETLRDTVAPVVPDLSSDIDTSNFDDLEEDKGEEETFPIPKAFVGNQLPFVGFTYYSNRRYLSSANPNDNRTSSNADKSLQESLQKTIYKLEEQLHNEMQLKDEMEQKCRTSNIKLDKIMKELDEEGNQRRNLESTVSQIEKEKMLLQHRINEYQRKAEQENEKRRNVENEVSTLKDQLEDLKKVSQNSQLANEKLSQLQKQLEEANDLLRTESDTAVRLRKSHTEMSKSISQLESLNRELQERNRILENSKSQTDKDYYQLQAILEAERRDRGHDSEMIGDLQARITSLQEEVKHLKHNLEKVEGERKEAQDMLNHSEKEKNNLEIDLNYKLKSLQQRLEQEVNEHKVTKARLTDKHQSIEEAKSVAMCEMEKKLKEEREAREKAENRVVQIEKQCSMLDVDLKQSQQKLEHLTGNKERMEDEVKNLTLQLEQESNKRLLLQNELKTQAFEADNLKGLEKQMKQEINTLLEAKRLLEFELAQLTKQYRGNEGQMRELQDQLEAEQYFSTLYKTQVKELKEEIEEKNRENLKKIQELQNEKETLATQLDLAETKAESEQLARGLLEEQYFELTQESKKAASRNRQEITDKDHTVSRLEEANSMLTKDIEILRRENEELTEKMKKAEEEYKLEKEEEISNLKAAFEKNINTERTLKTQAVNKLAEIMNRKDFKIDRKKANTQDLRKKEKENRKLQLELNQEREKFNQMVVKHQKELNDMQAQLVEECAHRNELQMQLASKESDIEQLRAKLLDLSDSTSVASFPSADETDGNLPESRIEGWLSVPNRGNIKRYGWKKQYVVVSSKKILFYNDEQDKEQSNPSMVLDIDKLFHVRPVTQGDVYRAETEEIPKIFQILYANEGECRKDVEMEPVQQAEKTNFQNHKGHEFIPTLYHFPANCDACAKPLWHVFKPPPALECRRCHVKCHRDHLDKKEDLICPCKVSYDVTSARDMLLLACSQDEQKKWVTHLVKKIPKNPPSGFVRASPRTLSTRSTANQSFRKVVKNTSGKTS
SMILES,inhibition [1] [%],inhibition [2] [%],inhibition [3] [%],inhibition [4] [%],inhibition [5] [%],inhibition [6] [%],inhibition [7] [%],inhibition [8] [%],inhibition [9] [%],inhibition [10] [%]
COc1ccc2cc(-c3c(-c4ccncc4)nc(-c4ccc([S+](C)[O-])cc4)n3C)ccc2c1 (stereo not given),4.99,3.54,4.91,1.31,4.18,2.83,4.08,1.36,-0.32,0.49
CCn1c(-c2nonc2N)nc2c(C#CC(C)(C)O)nc(OC[C@@H](N)c3ccccc3)cc21,8.54,-0.8,8.35,17.7,63.5,35.9,73.3,78.2,79.3,5.46
NCc1ccc(-c2nc(-c3ccc(Cl)c(O)c3)c(-c3ccncc3)[nH]2)cc1,4.23,0.72,1.93,0.03,2.4,-0.25,3.58,-0.67,-2.14,-0.61
CCn1c(-c2nonc2N)nc2c(C#CC(C)(C)O)nc(CN3CCCC3)cc21,6.86,1.31,6.41,4.4,10.7,5.6,37.8,10.5,42,0.15
COC(=O)Nc1nc2cc(Oc3ccc(NC(=O)Nc4cccc(C(=O)O)c4)cc3)ccc2[nH]1,-1.55,-2.32,-3.85,-0.28,2.77,1.1,0.86,0.76,1.8,0.24
Nc1nc(-c2ccc3c(c2)C(=Cc2cc(Br)c(O)c(Br)c2)C(=O)N3)cs1,-1.39,-1.58,-1.34,0.42,1.43,-0.63,1.49,-0.49,0.42,-0.08
CS(=O)(=O)CCN(CC#N)Cc1ccc(-c2ccc3ncnc(Nc4ccc(OCc5cccc(F)c5)c(Cl)c4)c3c2)o1,-4.76,-2.15,-3.08,2.42,3.06,0.52,0.66,1.58,1.54,0.99
COc1ccc(-c2nn3ncccc3c2-c2ccnc(Nc3ccc(Cl)c(C(F)(F)F)c3)n2)cc1,4.34,2.86,3.78,0.21,0.97,0.9,2.46,0.84,3.14,1.25
CS(=O)(=O)CCNCc1ccc(-c2ccc3ncnc(Nc4ccc(OCc5ccccc5)c(Cl)c4)c3c2)o1,-0.61,-0.81,-0.48,1.06,2,0.55,1.26,0.78,0.52,1.32
O=C1NC(=O)C(c2cccc(Cl)c2)=C1Nc1ccc(O)c(Cl)c1,3.16,0.75,1.47,0.66,2.21,1.23,5.33,-0.43,-1.53,0.21
CC(=O)Nc1cccc(C#Cc2cncnc2Nc2ccc(OCc3cccc(F)c3)c(Cl)c2)n1,-0.67,-1.15,-1.81,2.8,3.25,3.49,6.99,1.81,5.08,1.28
COc1cc2c(cc1Nc1nc(N3CCc4ccccc43)c3cc[nH]c3n1)N(C(=O)CN(C)C)CC2,3.6,1.51,4.37,2.84,2.75,2.18,2.75,0.6,-1.42,0.33
COc1ccc(-c2ccncc2)cc1C(N)=O,5.71,5.67,11.1,4.34,13.7,2.97,17,2.9,3.27,2.65
Nc1nc(-c2ccccn2)c(-c2ccc3ncccc3n2)s1,3.27,3.61,3.13,0.89,3.86,1.67,6,1.03,1.92,0.46
COc1ccccc1Nc1ncc(-c2ccccc2)o1,2.18,4.57,4.66,3.64,1.96,3.07,2.81,2.55,3.03,2.99
COc1ccc(COc2ccc(Cc3cnc(N)nc3N)cc2OC)cc1,4.2,0.01,2.56,4.15,3.2,2.89,3.2,2.09,1.07,2.35
